Assay outcomes deposited in PubChem BioAssay by The Scripps Research Institute Molecular Screening Center.
Shown are actives, neighbours in structure and some others; about 3.5% of the full set was active somewhere.
GPR151 activ – activates the human receptor GPR151; PathHunter beta-arrestin GPR151 cells, luminescence; activation, % at 11.2 µM; AID 1508602; hit rate 1% among 650,000; in the data active = activation above about 4.9%
Target sequence (Q8TDV0 whole entry, looked up): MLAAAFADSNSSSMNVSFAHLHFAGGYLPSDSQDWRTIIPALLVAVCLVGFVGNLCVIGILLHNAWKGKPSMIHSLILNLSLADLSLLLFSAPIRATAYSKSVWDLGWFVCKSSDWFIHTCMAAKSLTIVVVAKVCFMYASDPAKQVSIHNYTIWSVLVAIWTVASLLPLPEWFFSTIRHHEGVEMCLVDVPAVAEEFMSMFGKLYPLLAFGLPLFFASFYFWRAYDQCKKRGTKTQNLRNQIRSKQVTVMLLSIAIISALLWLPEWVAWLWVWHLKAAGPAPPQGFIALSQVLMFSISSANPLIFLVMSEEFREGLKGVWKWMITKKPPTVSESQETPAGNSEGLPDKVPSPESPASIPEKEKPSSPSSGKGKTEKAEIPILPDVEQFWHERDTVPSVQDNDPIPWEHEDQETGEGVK
MITF inh – inhibitors of human MITF | hit rate 0.91% among 650,000 | AID 1259374 | AlphaScreen MITF homodimerization, bead proximity signal | O75030 | inhibition, % at 2.6 µM; in the data active = inhibition above about 50%
TEAD-YAP inh – TEAD-YAP interaction inhibition; hit rate 1.4% among 640,000; HEK-TIYL cells, TEAD-Gal4/YAP UAS-luciferase luminescence; inhibition, % at 9.12 µM; in the data active = inhibition above about 32%
FBW7 activator – human FBW7 E3 ligase activation, primary screen | AlphaScreen FBW7–phospho-cyclin E peptide binding, activator screen | normalized activity (activation), % at 26.1 µM | hit rate 0.13% among 650,000; in the data active = normalized activity above about 1.9%;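 note: purified mutant Fbw7 with reduced substrate affinity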
MITF inh conf – human MITF inhibition, confirmation; shares compounds with MITF inh; inhibition, % at 2.6 µM; hit rate 16% among 4,700; AlphaScreen MITF homodimerization, biotin/His-MITF beads;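 active = inhibition above a cutoff derived from the DMSO control wells, cut at about 28% in these data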;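 note: inhibitors lower the bead chemiluminescence by keeping MITF from dimerizing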
AlphaScreen DR – AlphaScreen optical interference, dose response counter-screen. shares compounds with MITF inh. AlphaScreen optical interference counterscreen, cell-free. IC50, µM. hit rate 6% among 480; call rule not given here
AS interf ctr – counter-screen: compounds optically interfering with AlphaScreen | shares compounds with MITF inh | LysRS AlphaScreen counterscreen, signal interference, triplicate | inhibition, % at 2.6 µM | hit rate 7.6% among 4,700 | AID 1259376;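 active = inhibition above a cutoff derived from the DMSO control wells, cut at about 30% in these data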
Each line names hits and unclear results; the compound was inactive in the other large screens (follow-up assays come after a bar, where shown).

COc1ccc(OC)c(C2=NOC(C(=O)NCc3ccccc3)C2)c1 (stereo not drawn)	none
COc1ccc(CN2CCN(C3CCCC3)CC2)c(OC)c1	MITF inh 65.8 | MITF inh conf inactive | AS interf ctr inactive
N#Cc1ccc(-c2csc(N)n2)cc1	none
O=C(NC(=S)NNC(=O)c1ccccc1O)c1cccs1	MITF inh 78 | MITF inh conf inactive | AS interf ctr 100
Fc1cccc(Nc2nc(-c3ccccc3F)nc3ccccc23)c1	none
COc1cc(Nc2nccn3c(-c4cccc5ccccc45)cnc23)cc(OC)c1OC	none
C=CCN(CC=C)CCOc1ccc(C(=O)OC)cc1	MITF inh 51 | MITF inh conf inactive | AS interf ctr inactive
COc1ccc(Cc2noc(-c3ccc([N+](=O)[O-])cc3)n2)cc1	none
CCCN(CC1CC1)S(=O)(=O)c1ccc(C(=O)Nc2ccc3c(c2)OCO3)cc1	none
Cc1cccc(-n2c(N)c(Br)c(=O)[nH]c2=O)c1	none
O=C(O)c1cccc(Sc2ncc(Cl)cn2)c1	none
CN(Cc1cc(Cl)c(O)c2ncccc12)C1CCCCC1	MITF inh 106, TEAD-YAP inh 70 | MITF inh conf 104 | AS interf ctr 101
CN1CCOc2cc(S(=O)(=O)NCCc3ccc(Cl)cc3)ccc21	none
CN1CCC(=NNc2nc3ccccc3[nH]2)CC1	MITF inh 52.9 | MITF inh conf inactive | AS interf ctr inactive
COc1cc(C(=O)N2CCN(Cc3ccccc3[N+](=O)[O-])CC2)cc(OC)c1OC	MITF inh 67 | MITF inh conf inactive | AS interf ctr inactive
COc1ccc(-c2c(F)ccc3cnc(Nc4ccc(-n5cnc(N6CCOCC6)n5)cc4)nc23)cc1F	MITF inh 56 | MITF inh conf inactive | AS interf ctr inactive
COc1cc(CN2CCN(Cc3cccc(Br)c3)CC2)cc(OC)c1OC	MITF inh 69 | MITF inh conf inactive | AS interf ctr inactive
CC1=C(C(=O)N2CCCCC2)C(c2cc(Br)ccc2F)C2=C(CC(C)(C)CC2=O)N1 (stereo not drawn)	none
COc1cccc(C(=O)COC(=O)CCC(=O)Nc2ccc([N+](=O)[O-])cc2)c1	none
CCOc1ccc(N2C(=O)CC(SCCC(=O)Nc3ccc(C)cc3)C2=O)cc1 (stereo not drawn)	none
CC(O)CNCCCCOc1ccc2ccccc2c1Br (stereo not drawn)	MITF inh 71 | MITF inh conf 53 | AS interf ctr 40
Cc1cccc(NC(=O)c2ccc(N3C(=O)C4C5C=CC(C5)C4C3=O)cc2)c1 (stereo not drawn)	MITF inh 76 | MITF inh conf inactive | AS interf ctr inactive
c1ccc(CN2CCC(N3CCN(C4CC5CCC4C5)CC3)CC2)cc1 (stereo not drawn)	none
COc1cccc(CN2CCN(C(=O)c3ccco3)CC2)c1OC	MITF inh 57 | MITF inh conf inactive | AS interf ctr inactive
CN1CC[C@H](Oc2ccc(C(=O)Nc3ccc4[nH]ncc4c3)cn2)C1	none
O=C(C1CCCN(Cc2ccc(Cl)cc2)C1)N1CCCCCC1 (stereo not drawn)	MITF inh 88 | MITF inh conf inactive | AS interf ctr inactive
COc1ccc(/C=C2\N=C(c3ccc4c(c3)OCO4)OC2=O)cc1Cl	MITF inh 69.3 | MITF inh conf 73.5 | AlphaScreen DR inactive | AS interf ctr inactive
COC(=O)c1ccccc1NS(=O)(=O)c1ccc2[nH]c(=O)c(=O)[nH]c2c1	MITF inh 67.6 | MITF inh conf inactive | AS interf ctr inactive
O=C(CN1CCN(C(=O)NCc2ccc(Cl)cc2)CC1)c1cccs1	MITF inh 59 | MITF inh conf inactive | AS interf ctr inactive
COc1ccc(N=CC2=C(O)c3ccccc3C2=O)cc1OC	none
COc1cc(Br)cc(C=Nc2ccc3[nH]ncc3c2)c1O	none
CCOC(=O)c1csc2c1CCC(Br)(Br)C2=O	none
O=C(c1nc2ccccn2c1CN1CCCCC1)N1CCN(C2CCCCC2)CC1	none
O=C(CN1CCOCC1)Nc1ccccc1N1CCOCC1	MITF inh 87 | MITF inh conf inactive | AS interf ctr inactive
O=C(c1ccco1)N1CCN(Cc2ccccc2C(F)(F)F)CC1	MITF inh 66 | MITF inh conf inactive | AS interf ctr inactive
Cc1cccc(C)c1NC(=O)CNCCCN1CCOCC1	MITF inh 88 | MITF inh conf inactive | AS interf ctr inactive
C=CCNc1nc(-c2ccc(O)cc2)cs1	MITF inh 69.7 | MITF inh conf inactive | AS interf ctr inactive
COc1ccc(CN2CCN(Cc3ccc(C)cc3)CC2)cc1OC	MITF inh 67 | MITF inh conf inactive | AS interf ctr inactive
CCN1CCN(CCOCCOc2ccc(F)cc2)CC1	MITF inh 70 | MITF inh conf 32 | AlphaScreen DR inactive | AS interf ctr inactive
COc1cc(NC(=O)CSc2ccc(C(=O)O)cn2)cc(OC)c1	none
C=CCNC(=O)CN1CCN(Cc2nc(-c3ccccc3)cs2)CC1	MITF inh 69.9 | MITF inh conf inactive | AS interf ctr inactive
COc1ccc(CN2CCC(N3CC(C)OC(C)C3)CC2)cc1OC (stereo not drawn)	MITF inh 62.8 | MITF inh conf inactive | AS interf ctr inactive
CCOC(=O)CNC(=O)N1CCc2nc(-c3ccccc3)nc(N3CCCCCC3)c2C1	none
NC(=O)CSc1nc2ncnc(N)c2[nH]1	none
CCC(C)NC1CCN(c2nc(C)c3cc(C)ccc3n2)CC1 (stereo not drawn)	none
CC1CCCN(C(=O)C2CCN(Cc3cccc(Br)c3)CC2)C1 (stereo not drawn)	MITF inh 61.9 | MITF inh conf inactive | AS interf ctr inactive
CCN1CCc2c(sc(NC(=S)NC(=O)/C=C/c3ccco3)c2C(N)=O)C1	MITF inh 78 | MITF inh conf 79 | AlphaScreen DR inactive | AS interf ctr inactive
CCOc1ccc(/C=c2\sc3nc(=O)c(C)nn3c2=O)cc1OC	none
Cc1cc(C)c(C)c(S(=O)(=O)N2CCN(CC(O)COCc3ccco3)CC2)c1C (stereo not drawn)	MITF inh 51.4 | MITF inh conf inactive | AS interf ctr inactive
O=C(c1ccncc1)N1CCCC(c2[nH]ncc2-c2ccccc2F)C1 (stereo not drawn)	none
CCCC(C)C(=O)Nc1ccccc1C (stereo not drawn)	MITF inh 51 | MITF inh conf inactive | AS interf ctr inactive
c1ccc(-c2cc(N3CCN(c4ccccn4)CC3)nc(-c3ccccn3)n2)cc1	none
